Pf growth 48h – inhibits P. falciparum growth in the first generation, 48 h; 310,000 compounds, 5.9% hits; P. falciparum luciferase growth in erythrocytes, 48 h; AID 504832; Potency, µM (doses to about 28.7 µM), for inactives: at the top dose activity change, negative = inhibition, hits mostly inhibitors; also: % is scaled to controls: 0 for no effect and ±100 for the full control effect
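In quantitative HTS format, infected erythrocytes bearing luciferase-reporter parasites were treated for a single generation at 37 C. Luminescence after adding detection reagent served as the growth measure.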
NS1 function inh – inhibitors of influenza NS1 protein function; 270,000 compounds, 0.4% hits; Potency, µM (doses to about 46.1 µM), for the others: at the highest dose activity, positive = more growth; calls by dose curve; also: actives are rising curves; nearly all actives have a fitted effect of over 50% in size
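S. cerevisiae expressing influenza A NS1, grown in glucose, washed, then diluted 1:100 into pH 6.0 -URA galactose medium with 23 nl compound. Growth recovery read as OD600; NS1-free strain serves as control.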
Vaccinia mCherry – inhibitors of vaccinia virus infection (mCherry reporter signal); Potency, µM (series often up to 36.5 µM), inactives show top-dose activity change, negative = inhibition, actives largely listed as inhibitors; 310,000 compounds, 0.63% hits; Vaccinia virus mCherry reporter infection, fluorescence; calls by dose curve; tested in A549 cells; also: % is scaled to controls: 0 for no effect and ±100 for the full control effect; nearly all actives have a fitted effect of over 35% in size
Pf growth 96h – P. falciparum growth inhibition at 96 hour, primary screen for plastid delayed-death inhibitors; P. falciparum luciferase reporter growth, 96 h; Potency, µM (highest dose often 28.7 µM), without a hit: at the highest dose activity change, negative = inhibition, most hits filed as inhibitors; 320,000 compounds, 6.9% hits; AID 504834; also: % is scaled to controls: 0 for no effect and ±100 for the full control effect
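Two-generation exposure (96 h) targets delayed-death phenotype. Reporter parasites carrying integrated firefly luciferase, in red cells at 2% hematocrit and 0.05% parasitemia final, kept at 37 C, 5% CO2; luminescence loss indicates inhibition.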
VACV Venus inh – inhibitors of vaccinia virus (Venus reporter). Vaccinia virus Venus reporter expression, fluorescence. Potency, µM (top dose mostly 36.5 µM), inactives show at the highest dose activity change, negative = inhibition, most hits filed as inhibitors. 330,000 compounds, 0.46% hits; calls by dose curve; tested in A549 cells; also: % is scaled to controls: 0 for no effect and ±100 for the full control effect; nearly all actives have a fitted effect of over 30% in size
HCV inhibitor – blocks hepatitis C virus. Huh7.5.1 HCVcc-Cre infection, luciferase reporter, 44 h. 340,000 compounds, 3.4% hits. Potency, µM (titrated, usually from 41.8 µM), inactives show at the highest dose activity change, negative = inhibition, most hits filed as inhibitors. AID 651820; also: % is scaled to controls: 0 for no effect and ±100 for the full control effect
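Whole-lifecycle infectious HCVcc-Cre system; cells 1,000/well, compound then virus (~0.5 moi) added 4 h after plating, 44 h culture. Luciferase read 15 sec following 15 min substrate incubation, room temp.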
* hit, by the source's call; i = inactive; u = inconclusive; x = not tested or not shown; [ ] = another dose, or the depositor's remark. Sampled rows, rich in hits. Any-hit rate of the full collection: about 11%. Unless noted, calls follow the shape of the dose curve; as a rule, active = well fitted inhibition curve with a large enough effect; inconclusive = small, poorly fitted or top-dose-only effect, or another doubt; inactive = no such curve, though single readings can be large or run the other way. Potency is read from the fitted curve at half-maximal effect.

SMILES | Pf growth 48h | NS1 function inh | Vaccinia mCherry | Pf growth 96h | VACV Venus inh | HCV inhibitor
COc1ccc(CCNC(=O)CN(C)S(=O)(=O)c2ccc(Br)s2)cc1OC | -5% | -21% | i | 1.9µM* | -13% | -9%
Cc1cc(N=Cc2c(O)ccc3ccccc23)no1 | -3% | 0% | -14% | u | -6% | x
Nc1cc(-c2ccc(Br)cc2)nn1S(=O)(=O)c1ccccc1 | u | 3% | -14% | u | -13% | 6%
Cc1ccccc1N1C(=O)/C(=C/c2ccco2)C(=O)NC1=S | 4% | 6% | x | 7% | x | x
COc1ccccc1Nc1nn2c(=O)c3ccc(C(=O)NCc4ccc(F)cc4)cc3nc2s1 | x | x | 13µM* | x | u | x
COc1ccc(CNCCC(c2ccccc2)c2ccc3c(c2)OCO3)cc1 (configuration not stated) | u | -14% | u | u | u | 10µM*
O=C(C[C@@H]1C/C=C\C[C@@H](Cc2ccc(F)cc2)C(=O)OC[C@H]2CCCN2C1=O)N[C@H](CO)Cc1ccccc1 | x | x | -4% | x | -26% | 0%
COc1ccccc1N(CC(=O)NCc1ccccc1)S(C)(=O)=O | 9% | -5% | x | u | -8% | u
O=C(c1ccc([N+](=O)[O-])cc1)N1CCN=C1SCc1ccccc1 | u | x | -19% | u | -14% | u
COc1ccccc1C1NC(=O)c2ccccc2O1 (configuration not stated) | 10% | u | i | u | -14% | 0%
COc1ccccc1CC(=O)N1CCN(C(=O)c2ccco2)CC1 | 10% | 6% | 0% | u | -12% | 6%
CCCCCCCCCC(=O)NNC(=O)c1c(O)c2ccccc2n(CC)c1=O | 11% | 4% | -2% | 329% | -11% | u
CC(C)n1cc(C(=O)c2cc(Br)ccc2O)cc(C#N)c1=O | x | -8% | x | 2.6µM* | x | -15%
CCC1COCCS(=O)(=O)N1Cc1ccc(Cl)cc1 (configuration not stated) | 34% | -20% | -21% | 22% | -15% | 2%
CCCCCCCCSc1nnc(CSc2nc3nc(C)cc(C)n3n2)o1 | 12µM* | -4% | -10% | u | -5% | u
N#CC1=CC2CN(Cc3ccccc3)C1C1C(=O)N(c3ccccc3)C(=O)C21 (configuration not stated) | x | x | i | x | -2% | 10%
Cc1noc(C)c1COC(=O)c1cccnc1SCC(=O)Nc1ccc2c(c1)OCO2 | u | -23% | x | 9.3µM* | x | u
CCc1nnc(NC(=O)c2nc(Cl)ccc2Cl)s1 | 8% | -12% | x | -21% | x | 6%
CCCCNC(=O)C(c1ccc(-c2ccccc2)cc1)N(CCN1CCOCC1)C(=O)CCCCCN1C(=O)NC(c2ccc([N+](=O)[O-])cc2)C(C(=O)OCc2ccccc2)=C1C (configuration not stated) | 1.3µM* | u | x | 3.3µM* | x | 3%[8.37 µM]
CCOC(=O)c1ccccc1NC(=O)c1cccc2c1C(=O)N(C1CCN(C(=O)OCC)CC1)C2 | x | -65% | -14% | -3% | -20% | u
NC(=O)C1CCN(Cc2nc3cc(Cl)ccc3c(=O)[nH]2)CC1 | 3% | 8% | u | x | -19% | 7%
CCCCn1c(=O)[nH]c(=O)c2c1nc(-c1ccc(OCCC)c(OCC)c1)n2CCOC | 9.3µM* | 13% | i | u | -10% | 25µM*
Oc1c(Br)cc(Br)c2cccnc12 | u | x | -19% | 9.5µM* | -5% | u
CC(=O)c1c(C(C)=O)c(C)n(-c2cccc([N+](=O)[O-])c2)c1C | -4% | 2% | i | 9.3µM* | -26% | -8%
O=C(Nc1ccc(N2CCOCC2)cc1)c1ccc(Cl)c(S(=O)(=O)N2CCCC2)c1 | u | x | x | u | x | 6.3µM*
SMILES | Pf growth 48h | NS1 function inh | Vaccinia mCherry | Pf growth 96h | VACV Venus inh | HCV inhibitor
Cc1cccc(NC(=S)N2CCN(S(=O)(=O)c3ccc(F)cc3)CC2)c1 | 2.1µM* | -5% | x | u | x | 5%
CCNS(=O)(=O)c1ccc(NC(=O)c2ccc(Cn3cc(Br)cn3)o2)cc1 | -24% | -10% | u | 12µM* | -27% | u
Cc1ccnc(NS(=O)(=O)c2ccc(NC(=O)C3CCCCC3)cc2)n1 | 7% | -7% | -10% | u | -9% | 2%
O=C(c1nn(Cc2ccccc2)c(=O)c2ccccc12)N1CCN(C/C=C/c2ccccc2)CC1 | 12µM* | -5% | x | 7.4µM* | -18% | u
CCCCNCCOCCOc1ccccc1-c1ccccc1 | 10µM* | 1% | -7% | u | -16% | u
COCCNC(=S)N(CCc1c(C)[nH]c2ccc(F)cc12)Cc1ccc(C)cc1 | u | 14% | -27% | 0% | -7% | 14µM*
O=C(CCNC(=O)c1ccc([N+](=O)[O-])cc1)Nc1ccc(F)c(F)c1F | 10% | 6% | -14% | 33% | 6% | -2%
Cc1ccc(C)c(N2N=C(C(=O)Nc3ccccc3N3CCOCC3)CCC2=O)c1 | 12µM* | x | i | u | -13% | u
Cc1ccc(NC(=O)c2cc(S(=O)(=O)N3CCc4ccccc43)cn2C)cc1 | u | 8% | -23% | u | -16% | u
CC(=O)c1cccc(Oc2cc(NN3CCCCC3)c([N+](=O)[O-])cc2[N+](=O)[O-])c1 | -9% | -17% | u | 12µM* | u | 8.9µM*
COc1cccc(NC(=O)c2ccco2)c1 | 144% | -35% | i | -27% | -10% | -4%
CCOc1ccc(CCNC(=O)COC(=O)Cc2ccc(F)cc2)cc1OCC | u | x | i | u | -16% | 22%
COc1ccc(C2c3ccc4ccccc4c3Oc3ncn(CCN(C)C)c(=N)c32)cc1 (configuration not stated) | 2.3µM* | -10% | u | u | u | 2.8µM*
CCCCC(=O)N(C)c1c(C)nc2ccc(C(=O)N3CCNC(=O)C3)cn12 | x | x | -5% | x | 9% | x
COC(=O)C1=C(C)N(Cc2ccccc2)C(=O)N[C@H]1c1cccc(C(F)(F)F)c1 | u | 4% | i | u | -26% | 0.4µM*
